Hits are enriched below; roughly 2.6% of the tested compounds scored in any of these assays.
14-3-3 Bad inh: disrupts binding of bovine 14-3-3 zeta to phospho-Bad peptide. P63103. TR-FRET 14-3-3zeta/Dy647-pBad peptide displacement, 1 h. inhibition, % at 21.7 µM. 220,000 compounds, 0.71% hits. AID 781;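 active = inhibition above about 70%, limit read from the data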
Target sequence (P63103 whole entry, looked up): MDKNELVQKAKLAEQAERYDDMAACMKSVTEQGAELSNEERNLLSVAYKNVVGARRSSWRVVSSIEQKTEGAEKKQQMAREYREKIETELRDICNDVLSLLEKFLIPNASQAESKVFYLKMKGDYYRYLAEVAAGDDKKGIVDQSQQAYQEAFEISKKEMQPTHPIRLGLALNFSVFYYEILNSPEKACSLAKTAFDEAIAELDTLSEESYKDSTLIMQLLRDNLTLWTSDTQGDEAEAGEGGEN
Mcl1 Bid PPI: disrupts binding of human Mcl-1 to Bid peptide | Q07820 | TR-FRET Mcl-1/Bid-Dy647 peptide binding, 1536-well | inhibition, % at 21.7 µM | AID 1021 | 220,000 compounds, 0.97% hits;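 active = compounds that cut the binding signal by more than half at the single screening dose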;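 also: His-tagged Mcl-1 with europium anti-His antibody binding Bid BH3 peptide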
MCL1 BIM primary: MCL1-BIM-BH3 interaction inhibition (human) | AID 2057 | GST-MCL1 / FITC-Bim-BH3 fluorescence polarization | Q07820 | inhibition, % at 10.9 µM | 320,000 compounds, 0.68% hits;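 active = inhibition above the mean inhibition of all tested compounds plus 3 SD, set per campaign, cut at about 40% in these data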;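 also: higher means more loss of mP so more displacement of Bim peptide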
eIF4E-4G inh: eIF4E/eIF4G interaction inhibition in translation initiation; P63073+Q04637; TR-FRET eIF4E-eIF4GI(517-606) binding, 2 h; inhibition, % at 21.7 µM; 220,000 compounds, 0.37% hits;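 active = inhibition above about 30%, limit read from the data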
Mcl1-Noxa inh: disrupts binding of human Mcl-1 to Noxa peptide. TR-FRET Mcl-1/Noxa peptide binding, 2 h. inhibition, % at 21.7 µM. 220,000 compounds, 1.5% hits. AID 1022;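 active = compounds that cut the protein-peptide binding signal by more than 50% relative to plate controls in a single-dose test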;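 also: His-tagged Mcl-1 with rhodamine Noxa BH3 peptide and terbium anti-His antibody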
Bim-Mcl-1: inhibitors of Bim-Mcl-1 interaction, human | AID 1009 | Bead-based flow cytometry, Bim peptide-Mcl-1 binding | Q07820 | inhibition, % at 10 µM | 190,000 compounds, 0.1% hits; in the data active = inhibition above about 40%
Of the large screens only hits and unclear results are named; the others gave an inactive call; [ ] = dose if it differs, or a comment.

O=S(=O)(c1ccc(-c2nnco2)cc1)N1CCCCC1	none (no result: 14-3-3 Bad inh, Mcl1 Bid PPI, eIF4E-4G inh, Mcl1-Noxa inh, Bim-Mcl-1)
CCOC(=O)c1c(S(=O)(=O)NCC(=O)N2CCN(c3ccc(F)cc3)CC2)c(C)n(C)c1C	none (no result: 14-3-3 Bad inh, Mcl1 Bid PPI, eIF4E-4G inh, Mcl1-Noxa inh, Bim-Mcl-1)
CN1CCC(N(C)C(=O)CNC(=O)c2ccc(C(C)(C)C)cc2)CC1	Mcl1-Noxa inh 57.5
O=C(O)c1cc2cc(Cl)cc(Cl)c2oc1=O	14-3-3 Bad inh 83
CCN(C(=O)CSc1nnc2c3ccccc3n(CC)c2n1)C1CCS(=O)(=O)C1 (configuration not stated)	none
CCOc1ccc(/C=C/[N+](=O)[O-])c2ccccc12	Mcl1-Noxa inh 76
Cc1nc2ccc(NC(=O)c3cc([N+](=O)[O-])cc([N+](=O)[O-])c3Cl)cc2s1	Mcl1-Noxa inh 96
COc1cc(NC(=O)c2cc3ccccc3cc2O)c(OC)cc1Cl	Mcl1-Noxa inh 60.6 (no result: Bim-Mcl-1)
Cc1ccc(CNCC2CCCO2)s1 (configuration not stated)	14-3-3 Bad inh 90.2
Cc1ccc(S(=O)(=O)N2CCC3(CC2)OCCN3S(=O)(=O)c2c(C)cc(C)cc2C)cc1	none (no result: 14-3-3 Bad inh, Mcl1 Bid PPI, eIF4E-4G inh, Mcl1-Noxa inh, Bim-Mcl-1)
O=C(COC(=O)c1nc(Cl)ccc1Cl)NNC(=O)c1cccs1	none (no result: 14-3-3 Bad inh, Mcl1 Bid PPI, eIF4E-4G inh, Mcl1-Noxa inh, Bim-Mcl-1)
O=C(CN1CCOCC1)NNc1c2ccccc2nc2ccccc12	none (no result: Bim-Mcl-1)
C#CCOCCOCCOCCNc1nc(N2CCN(C(=O)[C@H](Cc3cc4ccccc4[nH]3)n3cc([C@@H](N)C(C)CC)nn3)CC2)nc(N2CCN(C(=O)[C@H](CCCCN)n3cc([C@@H](N)CC(C)C)nn3)CC2)n1 (some centres not stated)	Mcl1 Bid PPI 78
Cc1ccc(NC(=O)Cn2nnc(C(=O)NCc3ccc(Cl)cc3)c2N)cc1F	none (no result: 14-3-3 Bad inh, Mcl1 Bid PPI, eIF4E-4G inh, Mcl1-Noxa inh, Bim-Mcl-1)
Cn1c2c(c(=O)n(C)c1=O)C1c3cc(Cl)ccc3OCC1CO2 (configuration not stated)	Mcl1 Bid PPI 96
Cc1cccc(C)c1NS(=O)(=O)c1c(C(=O)N2CCCCC2)c(C)n(C)c1C	none (no result: 14-3-3 Bad inh, Mcl1 Bid PPI, eIF4E-4G inh, Mcl1-Noxa inh, Bim-Mcl-1)
CCOC(=O)CCc1c(C)nc(-n2[nH]c(C)c(CCO)c2=O)[nH]c1=O	none
O=C(NC(=S)NCc1cccnc1)c1ccc([N+](=O)[O-])cc1	Mcl1 Bid PPI 71
Cc1ccc(C(=O)COc2ccc3c(C)cc(=O)oc3c2)cc1	none (no result: 14-3-3 Bad inh, Mcl1 Bid PPI, eIF4E-4G inh, Mcl1-Noxa inh, Bim-Mcl-1)
COc1ccc(OCC(=O)N2CCCC(CO)(CCOc3ccccc3)C2)cc1 (configuration not stated)	none (no result: 14-3-3 Bad inh, Mcl1 Bid PPI, eIF4E-4G inh, Mcl1-Noxa inh, Bim-Mcl-1)
COc1ccc(NC(=O)CN(c2ccc(F)cc2)S(=O)(=O)c2ccccc2)c(OC)c1	none (no result: 14-3-3 Bad inh, Mcl1 Bid PPI, eIF4E-4G inh, Mcl1-Noxa inh, Bim-Mcl-1)
COc1ccc(C(=O)NNC(=O)CN2CCC(n3nnc4cc(F)ccc43)CC2)cc1	none
CCC1CN(C(=O)N2CCC(C(=O)Nc3ccccc3F)CC2)c2ccccc2O1 (configuration not stated)	none (no result: 14-3-3 Bad inh, Mcl1 Bid PPI, eIF4E-4G inh, Mcl1-Noxa inh, Bim-Mcl-1)
C=CCOCCN(CC)CC	none (no result: MCL1 BIM primary, Bim-Mcl-1)
N#C/C(=C/c1ccc(F)cc1)c1nnc(NC(=O)c2ccccc2)s1	Mcl1-Noxa inh 67.9 (no result: Bim-Mcl-1)
COc1cc(NC(=O)CCc2nnc3ccc(N4CCOCC4)nn23)cc(OC)c1OC	none (no result: 14-3-3 Bad inh, Mcl1 Bid PPI, eIF4E-4G inh, Mcl1-Noxa inh, Bim-Mcl-1)
CCc1nc2sc3ccccc3c(=O)c2c(=O)n1Cc1ccco1	none
COc1cc(-c2nnc(-c3cc(OC)c(OC)c(OC)c3)o2)cc(OC)c1OC	none
CC(=O)Nc1cccc(NC(=O)c2c(-c3c(Cl)cccc3Cl)noc2C)c1	Mcl1-Noxa inh 67.2
CCc1nnc(NC(=O)CN2CCCC(C)C2)s1 (configuration not stated)	none (no result: 14-3-3 Bad inh, Mcl1 Bid PPI, eIF4E-4G inh, Mcl1-Noxa inh, Bim-Mcl-1)
COc1cc2c(cc1N/C=C(\C#N)c1nc(-c3ccccc3)cs1)oc1ccccc12	14-3-3 Bad inh 86
O=C(NN1C(=O)C2C(C1=O)C1C=CC2C12CC2)c1ccc(Cl)cc1 (configuration not stated)	Mcl1 Bid PPI 100 (no result: Bim-Mcl-1)
O=C(CN1CCOCC1)Nc1c2c(nc3ccccc13)N(Cc1ccccc1)CC2	14-3-3 Bad inh 77
Cc1onc(-c2ccccc2Cl)c1C(=O)O/N=C(\N)c1ccc([N+](=O)[O-])o1	none (no result: Bim-Mcl-1)
O=C1NC(c2ccccc2Cl)=N/C1=C/c1ccco1	Mcl1-Noxa inh 61 (no result: Bim-Mcl-1)
O=C(NCc1cn(-c2ccccc2)nc1-c1ccc(F)cc1)c1cccc([N+](=O)[O-])c1	none
FC(F)(F)c1ccccc1-n1c(CN2CCCCC2)n[nH]c1=S	eIF4E-4G inh 85.0 (no result: Bim-Mcl-1)
Nc1cc(Cl)ccc1Oc1ccc(Cl)cc1	14-3-3 Bad inh 80
Cc1ccc(NCc2cccnc2)cc1	14-3-3 Bad inh 71.5
O=C(NCc1cc2ccccc2[nH]1)C1CCC(=O)N(CCCN2CCCC2=O)C1 (configuration not stated)	none (no result: 14-3-3 Bad inh, Mcl1 Bid PPI, eIF4E-4G inh, Mcl1-Noxa inh, Bim-Mcl-1)

Screening data: PubChem BioAssay, several laboratories
